# According to ChEMBL document CHEMBL3988442, “University of Dundee, Small-Polar-MMV Screening Library” (2021):
# Tested on: Trypanosoma cruzi
# Test: Trypanosoma cruzi phosphomannomutase and mannose-1-phosphate guanylyltransferase assay
# Assay type: functional
# Parameters: scale not given: direction of the effect not stated beside the values
# Conditions: 10 µM
row,SMILES,Percent Effect [%]
1,CCCS(=O)(=O)c1ncc(CN2CCC(CO)CC2)n1CC1CCCO1 (stereo not drawn),-5.34
2,CS(=O)(=O)NC1CCN(C(=O)NCCc2ccccc2F)CC1,2.14
3,Cn1ccc(CN2CCC(CCc3ccc(O)cc3)CC2)cc1=O,3.38
4,Cc1cc(N2CCN(CCO)CC2)nc(-c2ccncc2)n1,-0.876
5,COc1c(CNC2CCN(C(C)(C)C)CC2)c(C(C)C)nn1C,6.07
6,O=C1[C@@H]2CCN(Cc3ccncc3)C[C@@H]2OCCN1c1ccccc1,4.33
7,CC(C)c1cc(NC(=O)c2ccc(NC3CC3)nc2)[nH]n1,8.24
8,CN(C)C(=O)N1C[C@@H]2CC[C@H](C1)N(Cc1ccc3nsnc3c1)C2,-2.04
9,Cc1csc(N2CCCN(Cc3noc(C)n3)CC2)n1,2.36
10,CC(C)c1nccn1C1CCCN(C(=O)c2ccc3c(c2)OCO3)C1 (stereo not drawn),1.27
11,Cc1nc(C)n(C2CCCN(C(=O)c3cc(C(N)=O)cs3)C2)n1 (stereo not drawn),0.718
12,CCN1CC(C(=O)NCc2ccccc2-n2cccn2)CC1=O (stereo not drawn),2.45
13,Cc1cnn(C2CN(CC(O)c3ccc(F)cc3)C2)c1 (stereo not drawn),2.82
14,CC(C)CN1CCN(Cc2nc3ccccc3[nH]2)[C@H]2CS(=O)(=O)C[C@H]21,-6.35
15,OCCC1CN(C2CCC2)CCN1C1CCCC1 (stereo not drawn),7.87
16,Cc1cc(C)c2nc(CN3CC[C@@H](O)C3)cc(O)c2c1,-1.16
17,c1ccc(CN2CCN(Cc3cscn3)CC2)cc1,0.49
18,O=C(CSc1nncs1)N1CCN(Cc2ccc(Cl)s2)CC1,5.88
19,CC1CN(C(=O)CN(Cc2ccco2)C2CC2)CCO1 (stereo not drawn),-3.62
20,C=Cc1ccc(C(=O)N2CCCC(Nc3ccc(OC)cc3)C2)cc1 (stereo not drawn),5.41

row,SMILES,Percent Effect [%]
1,COCc1ncn2c1CN(C(=O)C1CC=CC1)CC2,-2.64
2,c1ccc(Cn2ccnc2CN2CCOC(Cn3cccn3)C2)cc1 (stereo not drawn),-7.69
3,CC(C)c1csc(C2CCCN(C(=O)c3ccc(=O)n(C)n3)C2)n1 (stereo not drawn),-1.86
4,Cc1csc(C2CCCCN2C(=O)CN(C)C2CC2)n1 (stereo not drawn),2.56
5,CC(C)NC(=O)N1CCN(CC2CC2)CC2(CC(=O)N(C)C2)C1 (stereo not drawn),0
6,Cc1ccc(C(=O)N2CC[C@@H]3[C@H]2CCC(=O)N3c2ccccc2)o1,0.591
7,Cn1cc(CN2CCCN(C(=O)c3ccc4c(c3)COC4)CC2)cn1,-3.27
8,O=C(c1cncc(N2CCC3(CCNCC3)CC2)n1)N1CCCC1,5.94
9,Cn1ncc2c(=O)[nH]c(CN3CCC(Cc4ccccc4)CC3)nc21,8.87
10,O=C(NCc1cnc2n1CCN(Cc1ccsc1)CC2)C1CCC1,0.293
11,CC(=O)c1cn(CCC(=O)N[C@H](C(=O)O)C(C)C)c2ccccc12,-2.95
12,Cc1nn(C)c(C)c1C1CCCN1C(=O)CCCn1cccn1 (stereo not drawn),-6.07
13,COc1nc2c(cc1C(=O)N1C[C@H](N)C[C@H]1C(=O)NC(C)C)CCC2,6.51
14,OC1CCN(Cc2c(C3CCCNC3)[nH]c3ncccc23)CC1 (stereo not drawn),-5.93
15,CCN1CC2(CC1=O)CN(Cc1ccco1)CCN(C(=O)N(C)C)C2 (stereo not drawn),-1.39
16,Cc1ccc(C(CNCc2ccncc2)N2CCOCC2)s1 (stereo not drawn),-2.73
17,CCOc1ncccc1C(=O)N1CCCCC1c1nccs1 (stereo not drawn),2.55
18,Cn1cc(CN2CC[C@@H]3[C@@H](CCC(=O)N3CCc3c[nH]cn3)C2)cn1,7.14
19,O=C(c1cscn1)N1CCC[C@]2(C[C@H](OCC3CC3)CO2)C1,5.91

# Biological target: T1, Arginase-2, mitochondrial (Homo sapiens) (UniProt P78540)
# T1 sequence (whole entry): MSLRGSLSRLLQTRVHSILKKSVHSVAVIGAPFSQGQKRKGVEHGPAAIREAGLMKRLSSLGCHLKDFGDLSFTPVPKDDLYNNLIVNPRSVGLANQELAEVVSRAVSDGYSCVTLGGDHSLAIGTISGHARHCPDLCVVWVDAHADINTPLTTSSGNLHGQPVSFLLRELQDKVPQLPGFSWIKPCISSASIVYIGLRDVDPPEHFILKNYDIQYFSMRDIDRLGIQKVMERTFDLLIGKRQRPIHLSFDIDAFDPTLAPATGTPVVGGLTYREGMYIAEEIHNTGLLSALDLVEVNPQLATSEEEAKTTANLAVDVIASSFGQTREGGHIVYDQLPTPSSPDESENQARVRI
# Test: in vitro enzyme assay to detect the production of urea directly proportional to the activity of Arginase II; also: in the data most compounds retested in dose-response had high values
# Assay type: functional
# Parameters: scale not given: direction of the effect not stated beside the values
# Conditions: 33.3 µM
row,SMILES,Percent Effect [%]
1,CCCS(=O)(=O)c1ncc(CN2CCC(CO)CC2)n1CC1CCCO1 (stereo not drawn),0.442
2,CS(=O)(=O)NC1CCN(C(=O)NCCc2ccccc2F)CC1,2.03
3,Cn1ccc(CN2CCC(CCc3ccc(O)cc3)CC2)cc1=O,-1.07
4,Cc1cc(N2CCN(CCO)CC2)nc(-c2ccncc2)n1,-8.28
5,COc1c(CNC2CCN(C(C)(C)C)CC2)c(C(C)C)nn1C,-2.52
6,O=C1[C@@H]2CCN(Cc3ccncc3)C[C@@H]2OCCN1c1ccccc1,-3.5
7,CC(C)c1cc(NC(=O)c2ccc(NC3CC3)nc2)[nH]n1,-6.05
8,CN(C)C(=O)N1C[C@@H]2CC[C@H](C1)N(Cc1ccc3nsnc3c1)C2,4.42
9,Cc1csc(N2CCCN(Cc3noc(C)n3)CC2)n1,-7.1
10,CC(C)c1nccn1C1CCCN(C(=O)c2ccc3c(c2)OCO3)C1 (stereo not drawn),5.26
11,Cc1nc(C)n(C2CCCN(C(=O)c3cc(C(N)=O)cs3)C2)n1 (stereo not drawn),1.07
12,CCN1CC(C(=O)NCc2ccccc2-n2cccn2)CC1=O (stereo not drawn),-1.05
13,Cc1cnn(C2CN(CC(O)c3ccc(F)cc3)C2)c1 (stereo not drawn),8.33
14,CC(C)CN1CCN(Cc2nc3ccccc3[nH]2)[C@H]2CS(=O)(=O)C[C@H]21,2.73
15,OCCC1CN(C2CCC2)CCN1C1CCCC1 (stereo not drawn),-1.77
16,Cc1cc(C)c2nc(CN3CC[C@@H](O)C3)cc(O)c2c1,-3.81
17,c1ccc(CN2CCN(Cc3cscn3)CC2)cc1,3.58
18,O=C(CSc1nncs1)N1CCN(Cc2ccc(Cl)s2)CC1,0
19,CC1CN(C(=O)CN(Cc2ccco2)C2CC2)CCO1 (stereo not drawn),4.84
20,C=Cc1ccc(C(=O)N2CCCC(Nc3ccc(OC)cc3)C2)cc1 (stereo not drawn),-1.43

row,SMILES,Percent Effect [%]
1,COCc1ncn2c1CN(C(=O)C1CC=CC1)CC2,-1.74
2,c1ccc(Cn2ccnc2CN2CCOC(Cn3cccn3)C2)cc1 (stereo not drawn),-5.81
3,CC(C)c1csc(C2CCCN(C(=O)c3ccc(=O)n(C)n3)C2)n1 (stereo not drawn),1.74
4,Cc1csc(C2CCCCN2C(=O)CN(C)C2CC2)n1 (stereo not drawn),-2.37
5,CC(C)NC(=O)N1CCN(CC2CC2)CC2(CC(=O)N(C)C2)C1 (stereo not drawn),1.25
6,Cc1ccc(C(=O)N2CC[C@@H]3[C@H]2CCC(=O)N3c2ccccc2)o1,0.233
7,Cn1cc(CN2CCCN(C(=O)c3ccc4c(c3)COC4)CC2)cn1,-2.16
8,O=C(c1cncc(N2CCC3(CCNCC3)CC2)n1)N1CCCC1,33.9
9,Cn1ncc2c(=O)[nH]c(CN3CCC(Cc4ccccc4)CC3)nc21,3.6
10,O=C(NCc1cnc2n1CCN(Cc1ccsc1)CC2)C1CCC1,3.72
11,CC(=O)c1cn(CCC(=O)N[C@H](C(=O)O)C(C)C)c2ccccc12,-9.68
12,Cc1nn(C)c(C)c1C1CCCN1C(=O)CCCn1cccn1 (stereo not drawn),10.1
13,COc1nc2c(cc1C(=O)N1C[C@H](N)C[C@H]1C(=O)NC(C)C)CCC2,8.83
14,OC1CCN(Cc2c(C3CCCNC3)[nH]c3ncccc23)CC1 (stereo not drawn),-3.94
15,CCN1CC2(CC1=O)CN(Cc1ccco1)CCN(C(=O)N(C)C)C2 (stereo not drawn),4.39
16,Cc1ccc(C(CNCc2ccncc2)N2CCOCC2)s1 (stereo not drawn),1.67
17,CCOc1ncccc1C(=O)N1CCCCC1c1nccs1 (stereo not drawn),-7.62
18,Cn1cc(CN2CC[C@@H]3[C@@H](CCC(=O)N3CCc3c[nH]cn3)C2)cn1,-4.79
19,O=C(c1cscn1)N1CCC[C@]2(C[C@H](OCC3CC3)CO2)C1,0.233
